Assay results as given in publication PMC7862700, “An all-to-all approach to the identification of sequence-specific readers for epigenetic DNA modifications on cytosine”.

Experiments:
Assay in all cases: DAPPL (digital affinity profiling via proximity ligation, sequencing); 10 mM Tris-HCl pH 7.5, 50 mM NaCl, 1 mM DTT, 4% glycerol, room temperature, 30 min; GST-TFs on glutathione beads, 16-mer random dsDNA library, 0.1% formaldehyde crosslink after washing; high values mean tight binding
Conditions in all cases: protein: recombinant; tags: N-terminal GST; dsDNA, one strand shown
FLI1 = molecular target: T1, FLI1 (Homo sapiens, UniProt Q01543 1-452)
T1 sequence: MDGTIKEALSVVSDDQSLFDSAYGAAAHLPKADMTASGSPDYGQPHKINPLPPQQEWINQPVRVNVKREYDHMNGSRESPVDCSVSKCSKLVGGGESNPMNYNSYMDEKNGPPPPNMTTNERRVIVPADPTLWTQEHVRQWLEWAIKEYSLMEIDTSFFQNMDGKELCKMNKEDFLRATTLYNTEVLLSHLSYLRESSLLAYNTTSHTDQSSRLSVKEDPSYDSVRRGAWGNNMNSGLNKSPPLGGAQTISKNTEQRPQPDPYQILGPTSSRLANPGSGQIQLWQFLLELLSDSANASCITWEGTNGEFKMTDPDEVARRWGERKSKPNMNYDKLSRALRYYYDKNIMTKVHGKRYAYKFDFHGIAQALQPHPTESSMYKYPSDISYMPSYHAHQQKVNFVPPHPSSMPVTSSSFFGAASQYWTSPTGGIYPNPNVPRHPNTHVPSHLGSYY
In short: (§1)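 Human transcription factors fused to GST were expressed in yeast, captured on glutathione beads, given DNA barcodes and pooled with a GST-only negative control. Pools were incubated with 200 nmole of a 16-mer random double-stranded DNA library in Tris/NaCl/DTT/glycerol buffer at room temperature for 30 min. They were then washed, crosslinked with 0.1% formaldehyde, proximity-ligated (BsaI/T4 ligase, 1 h, 37 °C), PCR-amplified and sequenced on an Illumina NextSeq500. Binding signal is each 6-mer's read frequency for a factor divided by its frequency for the GST control.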

ELK1 = molecular target: T2, ELK1 (Homo sapiens, UniProt P19419 1-428)
T2 sequence: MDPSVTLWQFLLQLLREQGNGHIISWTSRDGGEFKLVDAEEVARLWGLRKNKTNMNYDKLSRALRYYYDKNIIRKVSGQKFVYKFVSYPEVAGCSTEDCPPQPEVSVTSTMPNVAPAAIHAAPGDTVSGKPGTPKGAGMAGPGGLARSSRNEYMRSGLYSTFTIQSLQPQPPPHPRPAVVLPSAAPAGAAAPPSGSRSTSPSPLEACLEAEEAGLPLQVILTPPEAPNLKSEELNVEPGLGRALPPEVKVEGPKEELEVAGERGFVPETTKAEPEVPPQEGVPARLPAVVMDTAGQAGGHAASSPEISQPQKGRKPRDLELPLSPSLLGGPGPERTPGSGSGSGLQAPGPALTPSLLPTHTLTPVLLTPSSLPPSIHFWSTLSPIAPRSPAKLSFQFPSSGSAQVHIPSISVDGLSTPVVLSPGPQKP
In short: as §1

GABPA = molecular target: T3, GABPA (Homo sapiens, UniProt Q06546 1-454)
T3 sequence: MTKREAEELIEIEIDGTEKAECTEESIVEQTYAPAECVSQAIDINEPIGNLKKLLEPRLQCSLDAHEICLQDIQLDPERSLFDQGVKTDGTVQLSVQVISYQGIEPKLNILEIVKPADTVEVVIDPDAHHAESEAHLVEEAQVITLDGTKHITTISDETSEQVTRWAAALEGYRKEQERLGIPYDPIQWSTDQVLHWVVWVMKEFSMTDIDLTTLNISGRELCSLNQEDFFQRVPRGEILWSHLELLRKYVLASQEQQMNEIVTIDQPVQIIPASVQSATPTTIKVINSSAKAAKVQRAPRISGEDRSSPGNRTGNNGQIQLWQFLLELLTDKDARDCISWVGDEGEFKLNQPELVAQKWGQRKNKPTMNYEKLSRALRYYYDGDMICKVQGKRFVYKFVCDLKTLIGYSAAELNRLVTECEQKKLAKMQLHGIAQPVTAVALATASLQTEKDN
In short: as §1

ERG = molecular target: T4, ERG (Homo sapiens, UniProt P11308 1-479)
T4 sequence: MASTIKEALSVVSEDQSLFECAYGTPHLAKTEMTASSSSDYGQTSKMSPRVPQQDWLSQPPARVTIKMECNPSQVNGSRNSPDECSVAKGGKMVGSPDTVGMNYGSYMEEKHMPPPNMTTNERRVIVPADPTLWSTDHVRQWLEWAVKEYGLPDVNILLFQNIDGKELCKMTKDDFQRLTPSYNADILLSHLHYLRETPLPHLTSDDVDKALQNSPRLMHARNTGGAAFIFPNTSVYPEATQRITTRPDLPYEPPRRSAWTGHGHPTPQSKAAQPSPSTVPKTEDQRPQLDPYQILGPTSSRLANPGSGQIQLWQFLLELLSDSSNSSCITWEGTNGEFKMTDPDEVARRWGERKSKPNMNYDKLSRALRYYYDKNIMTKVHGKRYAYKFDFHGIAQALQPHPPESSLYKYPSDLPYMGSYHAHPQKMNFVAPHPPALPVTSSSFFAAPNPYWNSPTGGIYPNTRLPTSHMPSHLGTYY
In short: as §1

ELF1 = ELF1 (Homo sapiens, UniProt P32519 1-619)
In short: as §1

EHF = molecular target: T5, EHF (Homo sapiens, UniProt Q9NZC4 1-300)
T5 sequence: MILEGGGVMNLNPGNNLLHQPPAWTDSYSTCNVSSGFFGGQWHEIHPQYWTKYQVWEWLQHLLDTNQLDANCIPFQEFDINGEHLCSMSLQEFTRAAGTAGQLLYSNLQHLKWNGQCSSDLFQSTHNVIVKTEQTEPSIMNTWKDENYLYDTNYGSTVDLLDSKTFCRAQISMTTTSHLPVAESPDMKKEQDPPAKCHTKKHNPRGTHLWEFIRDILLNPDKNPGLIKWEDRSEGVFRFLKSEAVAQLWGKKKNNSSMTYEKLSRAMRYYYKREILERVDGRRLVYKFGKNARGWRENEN
In short: as §1

SPI1 = SPI1 (Homo sapiens, UniProt P17947 1-270)
In short: as §1

SPIB = SPIB (Homo sapiens, UniProt Q01892 1-262)
In short: as §1

ELK3 = molecular target: T6, ELK3 (Homo sapiens, UniProt P41970 1-407)
T6 sequence: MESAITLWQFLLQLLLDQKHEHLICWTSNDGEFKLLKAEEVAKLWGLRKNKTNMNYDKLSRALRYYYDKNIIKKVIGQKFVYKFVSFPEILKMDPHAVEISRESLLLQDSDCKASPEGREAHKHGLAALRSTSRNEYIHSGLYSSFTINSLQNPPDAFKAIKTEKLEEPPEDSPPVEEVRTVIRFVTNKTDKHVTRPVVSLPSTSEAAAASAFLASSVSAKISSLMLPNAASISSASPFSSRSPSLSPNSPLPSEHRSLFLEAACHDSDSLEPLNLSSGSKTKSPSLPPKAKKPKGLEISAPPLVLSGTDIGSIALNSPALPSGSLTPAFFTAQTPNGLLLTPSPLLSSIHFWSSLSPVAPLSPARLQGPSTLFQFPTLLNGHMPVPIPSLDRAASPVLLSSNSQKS
In short: as §1

Chain of SPIB (Q01892 whole entry): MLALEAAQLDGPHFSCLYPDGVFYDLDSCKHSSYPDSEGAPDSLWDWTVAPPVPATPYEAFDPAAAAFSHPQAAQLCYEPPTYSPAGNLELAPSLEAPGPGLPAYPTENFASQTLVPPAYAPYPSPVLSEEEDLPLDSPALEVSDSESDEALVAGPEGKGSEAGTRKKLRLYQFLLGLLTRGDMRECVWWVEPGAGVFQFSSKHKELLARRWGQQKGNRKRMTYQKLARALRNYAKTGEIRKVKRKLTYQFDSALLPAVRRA
Chain of ELF1 (P32519 whole entry): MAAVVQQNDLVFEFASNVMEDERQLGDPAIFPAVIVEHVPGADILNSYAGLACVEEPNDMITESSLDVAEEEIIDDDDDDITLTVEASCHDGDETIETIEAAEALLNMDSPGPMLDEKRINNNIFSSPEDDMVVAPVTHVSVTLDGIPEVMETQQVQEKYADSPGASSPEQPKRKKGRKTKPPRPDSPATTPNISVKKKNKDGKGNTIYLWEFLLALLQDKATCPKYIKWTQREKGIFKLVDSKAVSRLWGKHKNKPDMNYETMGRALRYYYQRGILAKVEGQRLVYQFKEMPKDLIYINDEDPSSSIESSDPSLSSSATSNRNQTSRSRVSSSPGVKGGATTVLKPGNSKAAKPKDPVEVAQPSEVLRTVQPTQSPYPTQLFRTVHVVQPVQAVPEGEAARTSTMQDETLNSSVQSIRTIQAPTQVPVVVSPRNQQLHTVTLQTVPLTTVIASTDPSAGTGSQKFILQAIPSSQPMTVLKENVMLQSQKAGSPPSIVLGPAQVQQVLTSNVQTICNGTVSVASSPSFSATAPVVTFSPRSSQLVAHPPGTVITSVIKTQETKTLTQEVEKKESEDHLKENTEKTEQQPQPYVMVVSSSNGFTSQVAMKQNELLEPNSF

Sequence	binding signal (FLI1)	binding signal (ELK1)	binding signal (GABPA)	binding signal (ERG)	binding signal (ELF1)	binding signal (EHF)	binding signal (SPI1)	binding signal (SPIB)	binding signal (ELK3)
ACGGCT	1.02 fold enrichment (6-mer frequency, TF over GST control)	1.16 fold enrichment (6-mer frequency, TF over GST control)	1.13 fold enrichment (6-mer frequency, TF over GST control)	1.12 fold enrichment (6-mer frequency, TF over GST control)	1.08 fold enrichment (6-mer frequency, TF over GST control)	1 fold enrichment (6-mer frequency, TF over GST control)	1.18 fold enrichment (6-mer frequency, TF over GST control)	1.14 fold enrichment (6-mer frequency, TF over GST control)	1.05 fold enrichment (6-mer frequency, TF over GST control)
TGACAT	1.27 fold enrichment (6-mer frequency, TF over GST control)	1.27 fold enrichment (6-mer frequency, TF over GST control)	1.31 fold enrichment (6-mer frequency, TF over GST control)	1.19 fold enrichment (6-mer frequency, TF over GST control)	1.28 fold enrichment (6-mer frequency, TF over GST control)	1.36 fold enrichment (6-mer frequency, TF over GST control)	1.21 fold enrichment (6-mer frequency, TF over GST control)	1.19 fold enrichment (6-mer frequency, TF over GST control)	1.15 fold enrichment (6-mer frequency, TF over GST control)
TCAATG	1.08 fold enrichment (6-mer frequency, TF over GST control)	1.13 fold enrichment (6-mer frequency, TF over GST control)	1.11 fold enrichment (6-mer frequency, TF over GST control)	1.1 fold enrichment (6-mer frequency, TF over GST control)	1.04 fold enrichment (6-mer frequency, TF over GST control)	1.04 fold enrichment (6-mer frequency, TF over GST control)	1.07 fold enrichment (6-mer frequency, TF over GST control)	1.11 fold enrichment (6-mer frequency, TF over GST control)	1.07 fold enrichment (6-mer frequency, TF over GST control)
ACCATC	1.18 fold enrichment (6-mer frequency, TF over GST control)	1.14 fold enrichment (6-mer frequency, TF over GST control)	1.19 fold enrichment (6-mer frequency, TF over GST control)	1.1 fold enrichment (6-mer frequency, TF over GST control)	1.21 fold enrichment (6-mer frequency, TF over GST control)	1.12 fold enrichment (6-mer frequency, TF over GST control)	1.15 fold enrichment (6-mer frequency, TF over GST control)	1.07 fold enrichment (6-mer frequency, TF over GST control)	1.24 fold enrichment (6-mer frequency, TF over GST control)
CCTGGT	1.28 fold enrichment (6-mer frequency, TF over GST control)	1.34 fold enrichment (6-mer frequency, TF over GST control)	1.4 fold enrichment (6-mer frequency, TF over GST control)	1.29 fold enrichment (6-mer frequency, TF over GST control)	1.44 fold enrichment (6-mer frequency, TF over GST control)	1.47 fold enrichment (6-mer frequency, TF over GST control)	1.4 fold enrichment (6-mer frequency, TF over GST control)	1.52 fold enrichment (6-mer frequency, TF over GST control)	1.33 fold enrichment (6-mer frequency, TF over GST control)
CCACTC	1.23 fold enrichment (6-mer frequency, TF over GST control)	1.32 fold enrichment (6-mer frequency, TF over GST control)	1.29 fold enrichment (6-mer frequency, TF over GST control)	1.19 fold enrichment (6-mer frequency, TF over GST control)	1.28 fold enrichment (6-mer frequency, TF over GST control)	1.16 fold enrichment (6-mer frequency, TF over GST control)	1.09 fold enrichment (6-mer frequency, TF over GST control)	1.16 fold enrichment (6-mer frequency, TF over GST control)	1.3 fold enrichment (6-mer frequency, TF over GST control)
CACACA	1.17 fold enrichment (6-mer frequency, TF over GST control)	1.08 fold enrichment (6-mer frequency, TF over GST control)	1.14 fold enrichment (6-mer frequency, TF over GST control)	1.15 fold enrichment (6-mer frequency, TF over GST control)	1.16 fold enrichment (6-mer frequency, TF over GST control)	1.19 fold enrichment (6-mer frequency, TF over GST control)	1.07 fold enrichment (6-mer frequency, TF over GST control)	1.17 fold enrichment (6-mer frequency, TF over GST control)	1.2 fold enrichment (6-mer frequency, TF over GST control)
